# Test results from PubChem BioAssay AID2717 (Broad Institute, 2010).
# “And” between values parts separate entries of the source, which are not always exact repeats. Equal values may be shown once. Out of some 300,000 compounds screened, about 3,200 (1.1%) were called active. The sample holds actives, similar compounds and a random draw of the others, so the mix is not that of the screen. Cut-off read from the data, not from the text of the source: active = inhibition above about 75%; inconclusive = no clear call, values can overlap the other calls; inactive = below that; tested in HMLE shEcad cells.
# Assay: growth suppression of cancer stem-like cells – cell-based, luminescence, primary screen (AID 2717)
# Details: cancer stem cell-like cells viability, at 7.5 µM, stronger effect = higher value
row,Compound,inhibition
1,CCC(CO)Oc1cc(NC(=O)c2cccc3ccccc23)c2ncn(C(C)C)c2c1 (stereo not drawn),4.9% (inactive)
2,NC1=NC(=O)C(Cc2cccc(Cl)c2Cl)S1 (stereo not drawn),14.4% (inactive)
3,COc1ccccc1N(CCOc1ccccc1)S(=O)(=O)c1ccccc1,7.81% (inactive)
4,O=C(Nc1cccc(S(=O)(=O)N2CCCC2)c1)c1cncc(Br)c1,-1.23% (inactive)
5,CCCC(=O)Nc1nc2ccc(NC(=O)c3cccnc3)cc2s1,47.6% (inactive)
6,COc1ccc(S(=O)(=O)N(C)C[C@H]2Oc3ccc(NS(=O)(=O)c4cccs4)cc3CC(=O)N([C@H](C)CO)C[C@H]2C)cc1,-7.45% (inactive)
7,Cc1cc(C)c(S(=O)(=O)N2CCC(C(=O)OCc3c(C)noc3C)CC2)c(C)c1,1.55% (inactive)
8,CN(Cc1ccccc1)C(=O)COC(=O)/C=C/c1ccc2c(c1)OCO2,-12% (inactive)
9,CCSc1nnc(NC(=O)c2ccc(C)cc2)s1,15.4% (inactive)
10,Cc1cc(NC(=O)CSc2ncc(C(F)(F)F)cc2Cl)no1,-11.1% (inactive)
11,CC(=O)NC(CC(=O)Nc1ccc(S(=O)(=O)N2CCOCC2)cc1)c1ccccc1 (stereo not drawn),-4.54% (inactive)
12,CN1CCN(CCCNC(=O)c2ccc(/C=C3\Oc4ccccc4N(Cc4ccc(Cl)cc4)C3=O)cc2)CC1,103% (active)
13,COc1ccc(S(=O)(=O)N2CCOCC2)cc1NC(=O)CSc1nnc(NC2CC2)s1,-7.56% (inactive)
14,CC(C)C(NC(=O)c1c(F)cccc1F)C(=O)NNC(=O)c1ccccc1 (stereo not drawn),-4.36% (inactive)
15,CC(=O)Nc1ccc(S(=O)(=O)Nc2ccc(N3CCCCC3)cc2)cc1,21.5% (inactive)
16,CN(CC(=O)NCCc1ccc(S(N)(=O)=O)cc1)CC(=O)Nc1ccc(Cl)cc1,-12.5% (inactive)
17,O=C(CC1Nc2ccccc2NC1=O)Nc1ccccc1 (stereo not drawn),100% (active)
18,CCCCCCc1ccc(O)cc1O,-10.2% (inactive)
19,COC(=O)C1CCN(C(=O)COC(=O)c2cc(S(=O)(=O)N3CCOCC3)ccc2C)CC1,4.55% (inactive)
20,CC(OC(=O)c1c(F)cccc1F)C(=O)NCCC1=CCCCC1 (stereo not drawn),-17.6% (inactive)
21,C=CC[C@@H](CC(=O)N[C@H](CO)Cc1ccccc1)C(=O)N[C@H](C)COC(=O)[C@@H](CC=C)Cc1ccc(F)cc1,-14.7% (inactive)
22,CC(C)NC(=O)Nc1cccc2c1O[C@H](CN(C)S(=O)(=O)c1cccs1)[C@@H](C)CN([C@H](C)CO)C2=O,-18% (inactive)

row,Compound,inhibition
1,OC(COc1cccc2ccccc12)CN1CCN(c2ccccn2)CC1 (stereo not drawn),-5.87% (inactive)
2,Cc1cccc(NC(=O)c2sc(-c3ccccc3)nc2-c2ccc([N+](=O)[O-])cc2)c1,12.3% (inactive)
3,CCCC(=O)Nc1ccc(C(=O)N/N=C/c2ccc[nH]2)cc1,110% (active)
4,COc1ccc(/C=N/Nc2nc3ccccc3c(=O)[nH]2)cc1,13% (inactive)
5,O=C(OCC(=O)N1CCN(C(=O)c2ccco2)CC1)c1c(Cl)cccc1Cl,-3.78% (inactive)
6,C=CCC[C@H](Cc1ccc(F)cc1)C(=O)OC[C@H](C)NC(=O)[C@H](CC=C)CC(=O)N(CCO)Cc1ccccc1,-9.39% (inactive)
7,COC(=O)c1cc2nc(-c3ccccc3)cc(C(F)(F)F)n2n1,-6.63% (inactive)
8,COc1ccc(Nc2ncnc3sc(-c4ccccc4)cc23)c(OC)c1,38.3% (inactive)
9,COc1ccc(/C=C/C(=O)Nc2cccnc2)cc1OC,4.4% (inactive)
10,CC(C)c1ccccc1OCC(O)CN(CC(O)COc1cccc2ccccc12)C(C)C (stereo not drawn),102% (active)
11,Cc1noc(C)c1S(=O)(=O)N(C)C[C@H]1Oc2ccc(NC(=O)C3CCCCC3)cc2C(=O)N([C@H](C)CO)C[C@@H]1C,-25.9% (inactive)
12,O=[N+]([O-])c1cc(S(=O)(=O)NCCc2ccccn2)ccc1Cl,-19.2% (inactive)
13,CC(C)=CCc1c(O)c(CC=C(C)C)c2occ(-c3ccc(O)cc3)c(=O)c2c1O,100% (active)
14,CC[C@H]1CN2CCc3cc(OC)c(OC)cc3[C@@H]2C[C@@H]1C[C@H]1NCCc2cc(OC)c(OC)cc21,76.3% (active)
15,CCn1c(=N)n(CC(=O)c2cccc(OC)c2)c2ccccc21,-13.1% (inactive)
16,O=C(/C=C/Sc1ncn[nH]1)c1ccc(Cl)cc1,112% (active)
17,O=C(Nc1ncc([N+](=O)[O-])s1)C1COc2ccccc2O1 (stereo not drawn),54.2% (inactive)
18,CSc1ccc(/C=N\NC(=O)COc2ccc(Cl)cc2Br)cc1,-0.83% (inactive)
19,COc1cccc(NC(=O)COC(=O)c2ccc3ccccc3n2)c1,-12.4% (inactive)
20,O=C(O)CSc1c2c(nc3cc(C(=O)Nc4cccc(C(F)(F)F)c4)ccc13)CCCC2,14.3% (inactive)
21,CCOc1ccccc1NC(=O)CCc1ccc(C)o1,0.408% (inactive)
22,O=C(Nc1ccccc1Cl)Nn1cnnc1,-3.82% (inactive)

row,Compound,inhibition
1,Cn1nnnc1SCC(=O)Nc1sccc1C(N)=O,-11.4% (inactive)
2,Clc1cccc(CN2COc3c(cc(Cl)c4cccnc34)C2)c1,118% (active)
3,O=C(/C(=C/c1cccc(Cl)c1)c1nc2ccccc2[nH]1)c1ccccc1,79.9% (active)
4,CN1CCN(c2ccc(S(=O)(=O)Nc3ccccc3)cc2[N+](=O)[O-])CC1,49.9% (inactive)
5,CC(C)c1ccc2c(c1)c(SC(C)(C)C)c(CC(C)(C)C(=O)O)n2Cc1ccc(Cl)cc1,104% (active) and 102% (active)
6,CCCc1cc(-c2nc(-c3ccc(C)cc3)cs2)ccn1,101% (active)
7,O=C(NCc1ccc2c(c1)OCO2)c1cc([N+](=O)[O-])ccc1N1CCOCC1,46.4% (inactive)
8,O=[N+]([O-])c1c(NCCO)cc(Sc2nc3ccccc3s2)c2nonc12,78.7% (active)
9,C[C@H]1COC(=O)[C@H](CC(=O)OC(C)(C)C)C/C=C\C[C@@H](CC(=O)N[C@H](CO)Cc2ccccc2)C(=O)N1,-29.3% (inactive)
10,CCSc1ncc(Cl)c(C(=O)Nc2cc(C)ccc2C)n1,-7.15% (inactive)
11,COc1cccc(C2=CC(=O)C[C@H](c3ccc(OC)c(OC)c3)C2)c1,-9.08% (inactive)
12,COC(=O)c1ccc(/C=C/c2c(-c3ccc(OC)cc3)sc3ccccc23)cc1,120% (active)
13,O=C(NCCN1CCOCC1)c1ccc(/C=C2\Sc3ccccc3N(Cc3ccc(F)cc3)C2=O)cc1,33.7% (inactive)
14,CC1CCCCC12NC(=O)N(CC(=O)N1CCN(c3ccccc3)CC1)C2=O (stereo not drawn),-3.2% (inactive)
15,CCOC(=O)N1CCN(C(=O)COCc2cc(-c3ccc4c(c3)OCO4)on2)CC1,-12.8% (inactive)
16,COc1ccc(Br)cc1C(=O)NC(=S)Nc1cc(-c2nc3ccccc3[nH]2)ccc1C,86.6% (active)
17,COc1cccc(CNC(C)C(=O)Nc2ccc(S(=O)(=O)N3CCCC3)cc2)c1 (stereo not drawn),10.7% (inactive)
18,COc1ccc(/C=C(\C#N)c2c[nH]c3ccccc23)cc1,102% (active)
19,Cc1cc(NC(=O)COC(=O)/C=C/c2ccc(C)o2)no1,-11.7% (inactive)
20,O=C(OCC(=O)N1CCN(c2ccccc2)CC1)c1ccc([N+](=O)[O-])s1,0.421% (inactive)
21,O=C(c1ccc(S(=O)(=O)NCc2ccco2)cc1)N1CCN(c2ccccc2)CC1,-16.3% (inactive)
22,CSCCC1NC(=O)N(CC(=O)Nc2cccc(S(=O)(=O)N3CCCCCC3)c2)C1=O (stereo not drawn),-15.7% (inactive)

row,Compound,inhibition
1,CCOC(=O)CCCNC(=O)COC(=O)/C=C/c1ccc2c(c1)OCO2,-10.5% (inactive)
2,CCOc1ccc(Br)cc1S(=O)(=O)Nc1ccc(S(=O)(=O)Nc2cc(C)on2)cc1,-12.8% (inactive)
3,COc1cccc(-c2ccc3c(c2)S(=O)(=O)c2cccc(C(=O)O)c2C3=O)c1OC,7.27% (inactive)
4,COc1ccc(/C=C/C(=O)Nc2ccc(C)cc2)cc1S(=O)(=O)N1CCOCC1,-2.38% (inactive)
5,C=CC[C@@H](CC(=O)N[C@@H](CO)Cc1ccccc1)C(=O)N[C@H](COC(=O)[C@H](CC=C)CC(=O)OC(C)(C)C)Cc1ccccc1,-16.7% (inactive)
6,CC(=O)Nc1ccc(C(=O)NNC(=O)CCCCC(=O)NNC(=O)c2ccc(NC(C)=O)cc2)cc1,0.726% (inactive)
7,COc1cc(C=NNC(=O)c2cccnc2)ccc1OC(=O)c1ccccc1F,-6.57% (inactive)
8,O=C1c2cccc3cc(Br)cc(c23)C(=O)N1Nc1ccccc1,6.61% (inactive)
9,CC(=O)N1CCN(CC(=O)Nc2ccc(SC(F)F)cc2)CC1,5.6% (inactive)
10,CN(Cc1ccc(F)cc1)C(=O)CN1C(=O)c2ccccc2S1(=O)=O,1.87% (inactive)
11,O=C(/C=C/c1ccc(F)cc1)Nc1cccc(S(=O)(=O)Nc2cccc(C(F)(F)F)c2)c1,2.9% (inactive)
12,COCCCNC(=O)CSc1nc2ccc(N3CCOCC3)cc2c(=O)n1CCc1ccccc1,20.5% (inactive)
13,COc1ccc(Cl)cc1NC(=O)COC(=O)c1ccc(Br)o1,0.173% (inactive)
14,O=C(Nc1ccccc1)/C(=C/c1ccc([N+](=O)[O-])cc1)NC(=O)c1ccccc1,-13% (inactive)
15,Cc1csc(NC(=S)Nc2cccc(Cl)c2)n1,78.6% (active)
16,COc1ccccc1-c1sc2ccccc2c1-c1ccc(Br)nc1,31.6% (inactive)
17,O=C(CNC(=O)c1ccco1)NNC(=O)c1ccc(Br)cc1,5.78% (inactive)
18,C[C@H]1CN([C@@H](C)CO)C(=O)Cc2cc(NC(=O)Cc3ccccc3)ccc2O[C@H]1CN(C)S(=O)(=O)c1cccs1,-17% (inactive)
19,c1ccc(-c2ccc(OCCN3CCOCC3)cc2)cc1,5.72% (inactive)
20,COc1cc(OC)cc(-c2cc3ccc(F)cc3cn2)c1,47% (inactive)
21,Cc1cccc(-c2oc3ccc(-c4ccc5c(c4)OCO5)cc3c2C#Cc2cncn2C)c1,94.9% (active)
22,Cc1cc(-c2n[nH]c(=S)n2/N=C/C(Br)=C/c2ccccc2)n[nH]1,82.9% (active)
